Vaccinia Venus = vaccinia inhibition (Venus reporter); Vaccinia virus Venus reporter expression, fluorescence; Potency, µM (top dose mostly 36.5 µM), for the others: top-dose activity change, negative = inhibition, usual class: inhibitors; 330,000 tested, 0.46% active; calls by dose curve; tested in A549 cells; further: potency means the concentration at half of the fitted maximal effect; nearly all actives have a fitted effect of over 30% in size
HCMV antiviral = blocks human cytomegalovirus replication; AID 1259415; HFF cells, HCMV-luciferase reporter, 72 h; hits give low values; activity change, negative = inhibition, % at 57.5 µM; 410,000 tested, 4.5% active; in the data active means activity change below about -60%; inconclusive means no clear call, values can overlap the other calls; inactive means above about -39%
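Luciferase read-out from HCMV-luciferase-infected HFFs (MOI 1 PFU/cell) 72 h post infection at 37C; compounds added after 16 h cell attachment; activity normalized between buffer-only basal and Salinomycin (10uM) inhibitor controls.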
LmPK inh = inhibitors of Leishmania mexicana pyruvate kinase | Q27686 | AID 1721 | 290,000 tested, 0.37% active | Potency, µM (doses to about 57.5 µM), inactives show at the highest dose activity change, negative = inhibition, hits mostly inhibitors | purified LmPK, Kinase-Glo ATP luminescence, 1 h; further: potency means the concentration at half of the fitted maximal effect
Target sequence (Q27686 whole entry, looked up): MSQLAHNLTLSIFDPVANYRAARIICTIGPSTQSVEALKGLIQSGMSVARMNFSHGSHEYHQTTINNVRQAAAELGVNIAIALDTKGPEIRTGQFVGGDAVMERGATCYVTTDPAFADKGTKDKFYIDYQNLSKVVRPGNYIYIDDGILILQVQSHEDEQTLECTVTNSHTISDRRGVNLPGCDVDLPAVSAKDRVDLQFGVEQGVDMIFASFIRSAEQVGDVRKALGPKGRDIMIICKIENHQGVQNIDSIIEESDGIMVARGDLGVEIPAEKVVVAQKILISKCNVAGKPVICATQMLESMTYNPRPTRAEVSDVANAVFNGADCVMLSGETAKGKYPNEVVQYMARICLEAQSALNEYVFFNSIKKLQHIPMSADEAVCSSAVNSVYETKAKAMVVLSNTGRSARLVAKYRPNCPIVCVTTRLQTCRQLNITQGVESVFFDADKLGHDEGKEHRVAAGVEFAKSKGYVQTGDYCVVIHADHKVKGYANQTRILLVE
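Pyruvate kinase activity monitored as ATP production (luciferase luminescence). Conditions: 0.1 nM enzyme, 0.5 mM PEP, 0.1 mM ADP, 1 h, RT; normalized against uninhibited and no-enzyme wells.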
Vaccinia mCherry = vaccinia inhibition (mCherry reporter) | Potency, µM (series often up to 36.5 µM), for the others: at the top dose activity change, negative = inhibition, actives largely listed as inhibitors | 310,000 tested, 0.63% active | AID 720579 | Vaccinia virus mCherry reporter infection, fluorescence; calls by dose curve; tested in A549 cells; further: potency means the concentration at half of the fitted maximal effect; nearly all actives have a fitted effect of over 35% in size
TbPYK inhibitor = inhibitors of Trypanosoma brucei pyruvate kinase; Q57TT1; TbPYK enzyme, Kinase-Glo Plus ATP luminescence, 45 min; Potency, µM (highest dose often 76.8 µM), for the others: at the highest dose activity, negative = inhibition, most hits filed as inhibitors; 410,000 tested, 0.12% active; further: potency means the concentration at half of the fitted maximal effect; nearly all actives have a fitted effect of over 50% in size
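Glycolytic pyruvate kinase of T. brucei was incubated with substrate, test compound and 130 uM ADP for 45 minutes at room temperature. Luminescent Kinase-Glo Plus signal was measured after 10 minutes.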
Starred values were filed as active, the others as inactive; i = inactive; ? = inconclusive; nt = no result shown; [ ] = dose if it differs, or a comment. Compounds with a hit are over-represented: about 5% of the library has one in this group of screens. Unless noted, the call rests on the fitted dose curve; in most records, active means well fitted curve in the direction sought with a large enough effect; inconclusive means small, poorly fitted or top-dose-only effect, or another doubt; inactive means no such curve, though single readings can be large; an effect the other way counts as inactive or inconclusive. On the % scale 0 is the no-effect control and ±100 the full control effect.

SMILES	Vaccinia Venus	HCMV antiviral	LmPK inh	Vaccinia mCherry	TbPYK inhibitor
O=C(N/N=C\c1c(O)ccc2ccccc12)c1cncc(Br)c1	-21.0%	-100.2*	-0.3%	?	-2.8%
N#CC1=C(SCc2ccccc2)NC(=O)CC1c1ccco1 (stereo not given)	nt	60.8	3.3%	nt	-13.2%
COc1ccc(N(CC(=O)Nc2ccc3c(c2)OCO3)S(=O)(=O)c2ccccc2)c(OC)c1	nt	-68.0*	4.5%	nt	-16.9%
Cc1nn2c(N3CCOCC3)cc(C(C)C)nc2c1-c1ccccc1	nt	-31.4	-2.0%	nt	-5.4%
COc1ccc(OC)c(NC(=O)CN(Cc2ccc(F)cc2)C2CCCCC2)c1	-17.9%	-93.2*	9.5%	-28.9%	3.4%
Cc1ccc(CNC(=O)c2nc(S(=O)(=O)Cc3ccc(C)cc3)ncc2Cl)cc1	?	19.3	nt	?	-3.4%
CCOc1cc([C@@H]2C[C@H]3CN(c4ccccc4)C(=O)[C@]34CCCN24)ccc1OC	-4.8%	-68.6*	4.4%	i	-5.5%
CCNC(=S)Nc1cccc([N+](=O)[O-])c1	nt	nt	-0.7%	nt	nt
COc1ccc(-n2c(=S)[nH]c3ccccc32)cc1	nt	44.4	?	nt	?
CCCC(=O)N1CCOCC1c1cc(C(=O)NCc2ccccc2)no1 (stereo not given)	-2.7%	-10.5	nt	5.6%	2.2%
CCC(C(=O)N1CCN(C(=O)c2ccco2)CC1)c1ccccc1 (stereo not given)	nt	32.1	0.0%	nt	1.5%
Cn1cc(CNCC2CCCO2)c(-c2ccc(Oc3ccccc3)cc2)n1 (stereo not given)	-18.1%	2.0	9.2%	i	-7.1%
COC(=O)N1C/C=C\C(c2ccc(OC)cc2)N(Cc2ccc(F)cc2)C(=O)C1 (stereo not given)	-22.2%	-6.8	7.8%	-19.4%	0.1%
Cc1ccc(C)c(CN2C(=O)CSc3ccc(C(=O)NCC(C)CN4CCC(C)CC4)cc32)c1 (stereo not given)	3.4%	-31.0	-2.5%	14.5%	-3.1%
CC(=O)c1cccc(-c2ccnc3c2CC(C(=O)NCc2ccc(F)c(F)c2)O3)c1 (stereo not given)	?	28.6	nt	-10.0%	3.0%
CCCCC(=O)OCC(=O)C1(O)Cc2c(O)c3c(c(O)c2C(OC2CC(NC(=O)C(F)(F)F)C(O)C(C)O2)C1)C(=O)c1c(OC)cccc1C3=O (stereo not given)	i	-98.4*	nt	374.0%	-5.1%
Cc1cc(C)cc(-n2c(-c3ccccc3)c(C)n3c4c(=O)n(C)c(=O)n(C)c4nc23)c1	-6.2%	-0.4	nt	-7.6%	-0.8%
CCn1cc(CN(C)S(=O)(=O)c2ccc3ccccc3c2)c(C)n1	-17.8%	-68.4*	4.9%	?	2.2%
CCC(c1ccc(O)c(O)c1)C(CC)c1ccc(O)c(O)c1 (stereo not given)	-14.8%	nt	nt	3.16µM*	-25.6%
O=C(NCc1ccccc1CN1CCCC1)C1CCN(S(=O)(=O)c2ccc(F)c(F)c2)CC1	-23.4%	-100.9*	nt	-4.1%	-8.8%
COc1ccccc1C(=O)NNC(=O)C(=O)NC(C)(C)C	nt	9.2	-2.1%	nt	3.6%
Cc1cccc(-n2c(/C=C/c3ccccn3)nc3ccccc3c2=O)c1	nt	-101.0*	-1.3%	nt	-4.3%
CN(C)c1ccc(NC(=O)CSc2nc3ccccc3c(=O)n2C2CCCCC2)cc1	nt	?	-3.0%	nt	13.7%
CCOC(=O)N1CCN(S(=O)(=O)c2ccc(C(=O)N(CCN(C)C)c3nc4ccc(CC)cc4s3)cc2)CC1	-26.0%	-38.9	-1.7%	-4.7%	-0.4%
Oc1cc(Nc2cccnc2)cc2cccnc12	nt	-97.7*	nt	nt	0.5%
SMILES	Vaccinia Venus	HCMV antiviral	LmPK inh	Vaccinia mCherry	TbPYK inhibitor
Cc1ccc(S(=O)(=O)c2cnc(SCC(=O)Nc3ccc4c(c3)OCCO4)[nH]c2=O)cc1	8.3%	10.0	nt	0.9%	0.8%
O=C(N/N=C/c1cccc2ccccc12)C(=O)N1CCCC1	-7.4%	-71.2*	5.3%	i	2.3%
CCOC(=O)c1cc(C)n(Cc2cccc(OC)c2OC)c1C	nt	-31.3	-4.7%	nt	-0.1%
COC(=O)c1ccc(NC(=O)c2nc(S(=O)(=O)Cc3cccc(C)c3)ncc2Cl)cc1	?	-101.3*	-1.6%	?	-17.9%
CC(C)=NOCC(=O)Nn1c(COc2ccccc2)nc2ccccc2c1=O	nt	45.9	-0.9%	nt	-7.4%
Cc1c(C(=O)Nc2ccc(C(=O)O)cc2)nnn1-c1ccccc1	-6.3%	-74.4*	nt	1.0%	-2.6%
CCN(CC)CCNC(=O)Nc1ccc2c(c1)N(Cc1ccccc1)C(=O)c1ccccc1S2	?	-60.8*	nt	?	-7.8%

Source: PubChem BioAssay
